Assay outcomes from PubChem BioAssay.
H9c2 protect: protects H9c2 cardiomyocytes from peroxide injury. protection from H2O2 cell death, % at 20 µM. AID 588492. H2O2 injury protection, ATPLite, 2 h. 360,000 compounds, 0.63% hits;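 active means compounds giving at least 50% protection of heart cells from peroxide-induced death in the single-dose screen, raw or plate-pattern-corrected value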
PHOSPHO1 block: inhibitors of human PHOSPHO1 phosphatase; AID 1565; recombinant PHOSPHO1, absorbance phosphatase assay; 290,000 compounds, 1.1% hits; Q8TCT1; inhibition, % at 13.3 µM; in the data active means inhibition above about 60%
Target sequence (Q8TCT1 whole entry, looked up): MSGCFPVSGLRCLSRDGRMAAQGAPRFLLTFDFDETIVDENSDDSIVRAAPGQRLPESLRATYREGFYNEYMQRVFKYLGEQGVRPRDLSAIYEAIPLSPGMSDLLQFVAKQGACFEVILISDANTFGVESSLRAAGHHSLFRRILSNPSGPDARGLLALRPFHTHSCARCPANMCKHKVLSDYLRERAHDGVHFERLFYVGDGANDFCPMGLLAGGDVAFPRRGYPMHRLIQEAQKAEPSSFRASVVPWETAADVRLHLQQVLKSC
Efflux pump inh: blocks antifungal efflux pumps in multiplex yeast assay; 330,000 compounds, 0.44% hits; inhibition, % at 10 µM; S. cerevisiae Candida pump triplex, Nile Red efflux;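 active means plate passing quality check with inhibition over a set limit, or well fluorescence over plate mean plus 4 SD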;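 further: Nile Red retained in pooled yeast measured as flow cytometry median fluorescence; higher means more Nile Red kept so more efflux inhibition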
Calb FLC: C. albicans growth modulation with fluconazole | C. albicans CaCi-2 (fluconazole-resistant clinical isolate) + fluconazole, Alamar Blue growth, 48 h | growth inhibition, % (test concentration not listed) | 300,000 compounds, 0.57% hits | AID 1979;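 active means growth inhibition above about 58% in most replicates, limit read from the data, passing the limit was not always enough; inconclusive means exactly half the replicates above a set limit; inactive means most replicates below a set limit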;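 further: all wells also contain fluconazole at 8 µg/ml as a sub-toxic cotreatment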
Cl transport mod: modulates chloride dependent transport by human KCC2. Q9H2X9. KCC2 cells, thallium flux FluoZin-2 fluorescence. B-score of Tl+ flux slope (higher = more flux/activation; lower = inhibition) at 10 µM. 190,000 compounds, 2.2% hits;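 active means thallium flux slope and its plate-corrected score both differing from the plate sample mean at a set confidence after two filtering rounds, in either direction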;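 further: slope of fluorescence scaled to starting intensity during 10 to 20 s after thallium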
KCC2 secondary: confirmation of human KCC2 transport modulators; shares compounds with Cl transport mod; HEK293-KCC2, thallium flux, FluoZin2 fluorescence; stronger effect = higher value; normalised thallium flux (F/F0 slope) at 10 µM; 3,700 compounds, 15% hits; AID 1713;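 active means thallium flux slope above the same plate's solvent-only control mean plus 3 SD; inconclusive means the two replicate wells disagree; inactive means no significant difference from solvent-only control wells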
KCC2 bumet counter: bumetanide-insensitive thallium flux in KCC2 cells with ouabain, counter-screen | normalized thallium flux at 10 µM | AID 1714 | 3,700 compounds, 49% hits | shares compounds with Cl transport mod | HEK293-KCC2 + bumetanide/ouabain, thallium flux FluoZin2; stronger effect = higher value;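 active means thallium entry rate above the same plate's blocked-transporter control wells by more than 3 SD; inconclusive means the two repeat wells disagree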;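 further: raw slope of fluorescence over initial fluorescence between 10 and 20 s after thallium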
KCC2 sec2: confirmation of human KCC2 transport modulators. normalized thallium flux at 10 µM. 3,700 compounds, 23% hits. AID 1715. shares compounds with Cl transport mod. HEK293-KCC2, thallium flux FluoZin2 fluorescence; actives lie on both sides; F/F0 rise rate, 10–20 s post-thallium;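 active means thallium flux slope more than 3 SD above or below the plate's solvent-only control mean, mostly below; inconclusive means the two repeat wells disagreed; inactive means no significant shift from solvent-only controls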
HEK counter1: parental HEK flux effect, counter-screen | AID 1716 | shares compounds with Cl transport mod | HEK293 parental cells, thallium flux FluoZin2, ouabain; baseline-ratio fluorescence slope, 10–20 s after thallium | thallium flux rate (normalised fluorescence) at 10 µM | 3,700 compounds, 46% hits;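 active means thallium flux rate significantly above the same plate's solvent-only control wells, beyond their mean plus 3 SD; inconclusive means the two replicate wells gave conflicting results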
KCC2 retest ouab: confirmation of human KCC2 modulators with ouabain. raw Tl+ flux slope (below DMSO = inhibition, above = activation) at 10 µM. shares compounds with Cl transport mod. HEK293-KCC2, thallium flux FluoZin2 fluorescence; bidirectional: low = inhibitor, high = activator. AID 1717. 3,700 compounds, 48% hits;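 active means thallium flux slope beyond 3 SD from same-plate DMSO control mean in most replicates, usually higher, sometimes lower; inconclusive means repeat tests gave conflicting results; inactive means no significant difference from controls in most replicates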;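 further: slope of initial-normalized fluorescence between seconds 10 and 20 after thallium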
HEK counter2: counter-screen for KCC2 modulators: effect in parental HEK293 cells; shares compounds with Cl transport mod; thallium flux FluoZin-2 fluorescence slope; thallium flux slope at 10 µM; 3,700 compounds, 33% hits;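 active means thallium flux slope above the same plate's solvent-control mean plus 3 SD in both duplicate wells; inconclusive means duplicate wells that disagreed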;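 further: run without ouabain in cells lacking the KCC2 cotransporter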
A number is an active result; i = inactive; ? = inconclusive; nt = no result given. Hits are enriched below; roughly 3.3% of the tested compounds scored in any of these assays.

SMILES	H9c2 protect	PHOSPHO1 block	Efflux pump inh	Calb FLC	Cl transport mod	KCC2 secondary	KCC2 bumet counter	KCC2 sec2	HEK counter1	KCC2 retest ouab	HEK counter2
CCCn1c(N)c(C(=O)CSc2nnc(Cc3ccccc3)o2)c(=O)n(C)c1=O	i	i	i	i	-8.8	i	i	0.02	i	0.015	i
O=C(CSc1nnc(-c2cnccn2)n1Cc1ccco1)c1ccc(Cl)cc1	i	i	i	i	i	nt	nt	nt	nt	nt	nt
CCCc1nc(SCc2ccc(OCC)cc2)n[nH]1	i	i	i	i	nt	nt	nt	nt	nt	nt	nt
CCCNC(=O)C1(C)CCCN(C(=O)c2cc(F)ccc2C)C1 (centres undefined)	i	nt	nt	nt	nt	nt	nt	nt	nt	nt	nt
O=C(NC(=S)Nc1nc(-c2ccc(Br)cc2)cs1)c1ccco1	i	i	i	?	5.46	i	0.00782	i	0.0115	i	0.0111
O=c1ccc(-c2ccc(S(=O)(=O)Nc3ccc(F)cc3)o2)n[nH]1	i	i	i	i	nt	nt	nt	nt	nt	nt	nt
CC1=CC(C)(C)NC(=S)N1c1ccc(C)c(C)c1	i	i	i	i	i	nt	nt	nt	nt	nt	nt
COc1ccc(OC)c(NC(=O)c2cc3ccccc3o2)c1	i	i	i	i	i	nt	nt	nt	nt	nt	nt
CC12CCCCN1CCCc1c2[nH]c2ccccc12 (centres undefined)	i	i	i	i	8.2	?	i	i	i	?	i
COCCn1c(SCc2csc(-c3ccccc3)n2)nc2ccccc21	i	i	i	i	-3.5	i	i	i	0.0051	0.015	i
CNS(=O)(=O)c1ccc(N=Cc2c(C)[nH]n(-c3ccc(C)cc3C)c2=O)cc1	i	i	i	i	i	nt	nt	nt	nt	nt	nt
Cc1c(Cl)cccc1NC(=O)CNC(=O)CCCc1nc2ccccc2c(=O)[nH]1	i	nt	nt	nt	nt	nt	nt	nt	nt	nt	nt
O=C(O)C1C2CCC(CC2)C1C(=O)N1CCN(Cc2ccc(F)cc2)CC1 (centres undefined)	i	nt	i	i	nt	nt	nt	nt	nt	nt	nt
O=C(COc1ccc(Br)cc1)NCCCNC(=O)c1cnccn1	i	i	i	i	nt	nt	nt	nt	nt	nt	nt
CCCn1nnc(NC(=S)NC(=O)c2ccc(-c3ccc(Br)cc3)o2)n1	i	i	i	i	19	?	0.015	i	0.015	0.057	i
Cc1ccc([N+](=O)[O-])c(-c2n[nH]c(=S)n2-c2cccc(Cl)c2)c1	i	88	i	i	7.1	0.014	0.032	i	0.012	?	0.012
CCc1cc2cc(C)ccc2nc1SCC(=O)NNC(=O)c1ccco1	i	i	i	i	nt	nt	nt	nt	nt	nt	nt
O=C(NC(=S)N1CCN(C/C=C/c2ccccc2)CC1)c1ccc(F)cc1	i	i	i	i	151	0.0099	0.13	0.11	0.11	0.12	0.11
O=C(/C=C/c1ccc(F)cc1)NC(=S)N1CCN(c2ccccn2)CC1	i	i	i	i	21	i	0.019	i	0.013	?	0.013
COc1cc2oc(=O)cc(CN3CCN(c4ccccc4F)CC3)c2cc1Cl	i	nt	nt	nt	nt	nt	nt	nt	nt	nt	nt
O=C(NCCc1ccc(C(F)(F)F)cc1)c1ccc(Cl)nc1	i	i	i	i	nt	nt	nt	nt	nt	nt	nt
O=C(C1CCCN(S(=O)(=O)c2cccc3nsnc23)C1)N1CCc2ccccc21 (centres undefined)	i	i	i	i	nt	i	i	i	?	i	i
Nc1ccc(-c2nc3ccc(N)cc3s2)cc1	i	i	i	i	i	nt	nt	nt	nt	nt	nt
COCCNC(=O)/C(C#N)=C/c1cc(Br)c(O)c(OC)c1	i	i	i	i	i	nt	nt	nt	nt	nt	nt
CCC1(c2ccc(Cl)cc2)NC(=S)N(c2ccc(C)cc2)N1 (centres undefined)	i	i	i	i	52	0.041	0.096	?	0.083	0.074	0.028
SMILES	H9c2 protect	PHOSPHO1 block	Efflux pump inh	Calb FLC	Cl transport mod	KCC2 secondary	KCC2 bumet counter	KCC2 sec2	HEK counter1	KCC2 retest ouab	HEK counter2
O=C(N/N=C/c1cn(-c2cccs2)nc1-c1ccccc1)c1ccccc1O	i	i	i	i	5.44	i	0.019	i	0.0106	i	?
Cc1cc(Br)ccc1NC(=O)CNC(=O)CSc1nccn1C	i	nt	i	nt	nt	nt	nt	nt	nt	nt	nt
CN(C)c1ncc(S(=O)(=O)c2ccccc2)c(-c2ccc(Cl)cc2Cl)n1	i	i	i	i	-5.73	i	i	i	i	i	i
CSc1ccccc1OCc1cc(C(=O)NCC(C)Oc2cccnc2)no1 (centres undefined)	i	nt	nt	nt	nt	nt	nt	nt	nt	nt	nt
CCOc1ccc(C(C(=O)NC2CCCC2)N(CCCO)C(=O)c2ccc(-c3ccccc3)[nH]2)cc1 (centres undefined)	i	i	i	i	-5.7	i	i	?	i	0.017	i
O=C(c1cccc(C(F)(F)F)c1)C1CCCN(C(=O)/C=C/c2cnc[nH]2)C1 (centres undefined)	i	i	i	i	nt	nt	nt	nt	nt	nt	nt
Cc1c(C(=O)NCC2COc3ccccc3O2)oc2ccc(S(=O)(=O)N3CC(C)CC(C)C3)cc12 (centres undefined)	i	i	i	i	nt	nt	nt	nt	nt	nt	nt
COC(=O)c1c(NS(=O)(=O)c2ccc3ccccc3c2)sc2c1CCCC2	i	71.0	i	i	26.9	i	0.0645	0.0585	0.0571	0.0571	0.0389
CCOc1ccc(CN(CCC#N)C(=S)NC(=O)c2ccccc2)cc1	i	i	i	i	30	0.046	0.12	0.044	0.073	0.093	0.03
CCCc1cc(=O)[nH]c2nnc(SCC(=O)NCc3ccc4c(c3)OCO4)n12	i	nt	i	i	nt	nt	nt	nt	nt	nt	nt
Cn1c(-c2ccc3nc(N)sc3c2)nc2cc(N)ccc21	i	i	i	i	nt	?	?	i	i	i	i
O=[N+]([O-])c1ccc(O)c(C2=NNC(c3ccccc3F)C2)c1 (centres undefined)	i	i	i	i	27.7	i	0.0341	i	0.0255	0.0323	?
O=C1N[C@H](Cc2ccccc2)COC(=O)[C@H](Cc2ccc(F)cc2)C/C=C\C[C@@H]1CC(=O)N(CCO)Cc1ccccc1	i	nt	i	nt	nt	nt	nt	nt	nt	nt	nt
N/C(=N\OS(=O)(=O)c1ccc(Cl)cc1)c1ccccn1	i	i	nt	nt	i	nt	nt	nt	nt	nt	nt
CCCn1c(NC(=O)c2ccc(C)cc2)nc2ccccc21	i	i	i	i	nt	nt	nt	nt	nt	nt	nt
Cc1cccc(NC(=S)NNC(=O)c2cccc([N+](=O)[O-])c2)c1	i	i	i	i	i	nt	nt	nt	nt	nt	nt
CN(NS(=O)(=O)c1ccc(Br)cc1)c1nc(C(F)(F)F)nc2ccccc12	i	i	i	i	-3.79	i	i	i	i	0.018	i
CCN1CCN(CC(=O)Nc2ccc(S(=O)(=O)N3C(C)CCCC3C)cc2)CC1 (centres undefined)	i	i	i	i	nt	nt	nt	nt	nt	nt	nt
